Laboratory results as given in publication PMC11006913.

Experiments:
Assay in all cases: PBM; 200 nM protein, PBS
Conditions in all cases: dsDNA, one strand shown
[1] = molecular target: SHOX (Homo sapiens, UniProt O15266 103-189, R173C)
[2] = molecular target: HOXB9 (Homo sapiens, UniProt P17482 171-250)
[3] = molecular target: HOXB9 (Homo sapiens, UniProt P17482 171-250, R186Q)
[4] = molecular target: HOXC9 (Homo sapiens, UniProt P31274 178-260, K195R)
[5] = molecular target: HOXA7 (Homo sapiens, UniProt P31268 116-202)
Chain of HOXA7 (Homo sapiens, UniProt P31268 116-202) (P31268 116-202): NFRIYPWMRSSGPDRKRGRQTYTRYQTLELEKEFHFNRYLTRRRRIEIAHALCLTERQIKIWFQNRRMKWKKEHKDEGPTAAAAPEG

[6] = molecular target: HOXC10 (Homo sapiens, UniProt Q9NYD6 254-340)
Chain of HOXC10 (Homo sapiens, UniProt Q9NYD6 254-340) (Q9NYD6 254-340): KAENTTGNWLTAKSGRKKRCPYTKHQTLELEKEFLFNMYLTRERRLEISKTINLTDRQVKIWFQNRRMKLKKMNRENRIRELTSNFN

[7] = molecular target: HOXB6 (Homo sapiens, UniProt P17509 132-218, K202E)
Chain of HOXB6 (Homo sapiens, UniProt P17509 132-218, K202E) (P17509 132-218 K202E): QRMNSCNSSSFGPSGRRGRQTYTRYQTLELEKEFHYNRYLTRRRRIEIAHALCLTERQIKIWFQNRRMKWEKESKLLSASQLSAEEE

[8] = molecular target: HOXC9 (Homo sapiens, UniProt P31274 178-260)
Chain of HOXC9 (Homo sapiens, UniProt P31274 178-260) (P31274 178-260): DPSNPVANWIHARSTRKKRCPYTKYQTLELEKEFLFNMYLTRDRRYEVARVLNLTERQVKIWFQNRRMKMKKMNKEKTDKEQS

[9] = molecular target: HOXD13 (Homo sapiens, UniProt P35453 263-343, T313R)
Chain of HOXD13 (Homo sapiens, UniProt P35453 263-343, T313R) (P35453 263-343 T313R): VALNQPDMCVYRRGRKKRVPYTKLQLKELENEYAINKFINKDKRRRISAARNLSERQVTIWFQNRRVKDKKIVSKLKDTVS

[10] = molecular target: HOXC9 (Homo sapiens, UniProt P31274 178-260, R193K)
Chain of HOXC9 (Homo sapiens, UniProt P31274 178-260, R193K) (P31274 178-260 R193K): as the sequence (P31274 178-260) above, with R16K counted along it

[11] = molecular target: HOXD13 (Homo sapiens, UniProt P35453 263-343)
Chain of HOXD13 (Homo sapiens, UniProt P35453 263-343) (P35453 263-343): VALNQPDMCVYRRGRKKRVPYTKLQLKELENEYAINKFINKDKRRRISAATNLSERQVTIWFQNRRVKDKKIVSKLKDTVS

[12] = molecular target: HOXC10 (Homo sapiens, UniProt Q9NYD6 254-340, K271E)
Chain of HOXC10 (Homo sapiens, UniProt Q9NYD6 254-340, K271E) (Q9NYD6 254-340 K271E): as the sequence (Q9NYD6 254-340) above, with K18E counted along it

[13] = molecular target: HOXD13 (Homo sapiens, UniProt P35453 263-343, T313A)
Chain of HOXD13 (Homo sapiens, UniProt P35453 263-343, T313A) (P35453 263-343 T313A): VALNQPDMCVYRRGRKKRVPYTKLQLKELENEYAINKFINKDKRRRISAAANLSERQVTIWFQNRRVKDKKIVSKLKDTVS

[14] = molecular target: HOXC9 (Homo sapiens, UniProt P31274 178-260, R222W)
Chain of HOXC9 (Homo sapiens, UniProt P31274 178-260, R222W) (P31274 178-260 R222W): as the sequence (P31274 178-260) above, with R45W counted along it

[15] = molecular target: HOXA7 (Homo sapiens, UniProt P31268 116-202, W177C)
Chain of HOXA7 (Homo sapiens, UniProt P31268 116-202, W177C) (P31268 116-202 W177C): as the sequence (P31268 116-202) above, with W62C counted along it

[16] = molecular target: HOXB6 (Homo sapiens, UniProt P17509 132-218)
Chain of HOXB6 (Homo sapiens, UniProt P17509 132-218) (P17509 132-218): as the sequence (P17509 132-218 K202E) above, with E71K counted along it

[17] = molecular target: HESX1 (Homo sapiens, UniProt Q9UBX0 95-180, F115L)
Chain of HESX1 (Q9UBX0 95-180 F115L): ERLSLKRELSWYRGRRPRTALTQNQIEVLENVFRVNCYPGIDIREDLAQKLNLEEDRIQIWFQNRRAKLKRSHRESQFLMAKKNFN

Chain of HOXB9 (Homo sapiens, UniProt P17482 171-250) (P17482 171-250): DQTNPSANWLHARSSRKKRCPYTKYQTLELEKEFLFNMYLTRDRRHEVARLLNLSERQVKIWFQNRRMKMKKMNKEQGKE
Chain of HOXC9 (Homo sapiens, UniProt P31274 178-260, K195R) (P31274 178-260 K195R): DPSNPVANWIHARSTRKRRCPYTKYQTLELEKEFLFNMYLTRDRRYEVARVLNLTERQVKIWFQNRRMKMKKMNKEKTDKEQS
Chain of HOXB9 (Homo sapiens, UniProt P17482 171-250, R186Q) (P17482 171-250 R186Q): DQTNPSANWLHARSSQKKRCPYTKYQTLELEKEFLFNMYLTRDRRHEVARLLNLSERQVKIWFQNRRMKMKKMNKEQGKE
Chain of SHOX (O15266 103-189 R173C): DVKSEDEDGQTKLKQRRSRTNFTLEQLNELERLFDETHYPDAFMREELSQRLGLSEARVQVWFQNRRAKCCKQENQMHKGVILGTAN

ACTCATTA
binding signal [1]: 9.29 upbm affinity estimate (log intensity, higher = more binding, comparable within an allelic series)

GGCCCCCC
binding signal [2]: 8.39 upbm affinity estimate (log intensity, higher = more binding, comparable within an allelic series) | binding signal [3]: 8.36 upbm affinity estimate (log intensity, higher = more binding, comparable within an allelic series)

ATCATTAA
binding signal [4]: 12.8 upbm affinity estimate (log intensity, higher = more binding, comparable within an allelic series) | binding signal [5]: 11.7 upbm affinity estimate (log intensity, higher = more binding, comparable within an allelic series) | binding signal [6]: 12.4 upbm affinity estimate (log intensity, higher = more binding, comparable within an allelic series) | binding signal [7]: 10.2 upbm affinity estimate (log intensity, higher = more binding, comparable within an allelic series) | binding signal [2]: 12.1 upbm affinity estimate (log intensity, higher = more binding, comparable within an allelic series) | binding signal [8]: 12.8 upbm affinity estimate (log intensity, higher = more binding, comparable within an allelic series) | binding signal [9]: 10.7 upbm affinity estimate (log intensity, higher = more binding, comparable within an allelic series) | binding signal [10]: 12.8 upbm affinity estimate (log intensity, higher = more binding, comparable within an allelic series) | binding signal [11]: 11.8 upbm affinity estimate (log intensity, higher = more binding, comparable within an allelic series) | binding signal [12]: 12.3 upbm affinity estimate (log intensity, higher = more binding, comparable within an allelic series) | binding signal [13]: 11.7 upbm affinity estimate (log intensity, higher = more binding, comparable within an allelic series) | binding signal [3]: 11.8 upbm affinity estimate (log intensity, higher = more binding, comparable within an allelic series) | binding signal [14]: 11.1 upbm affinity estimate (log intensity, higher = more binding, comparable within an allelic series) | binding signal [15]: 8.9 upbm affinity estimate (log intensity, higher = more binding, comparable within an allelic series) | binding signal [16]: 12 upbm affinity estimate (log intensity, higher = more binding, comparable within an allelic series)

TCATTAAA
binding signal [4]: 13 upbm affinity estimate (log intensity, higher = more binding, comparable within an allelic series) | binding signal [5]: 11.6 upbm affinity estimate (log intensity, higher = more binding, comparable within an allelic series) | binding signal [6]: 12.6 upbm affinity estimate (log intensity, higher = more binding, comparable within an allelic series) | binding signal [7]: 10.1 upbm affinity estimate (log intensity, higher = more binding, comparable within an allelic series) | binding signal [2]: 12.2 upbm affinity estimate (log intensity, higher = more binding, comparable within an allelic series) | binding signal [8]: 12.9 upbm affinity estimate (log intensity, higher = more binding, comparable within an allelic series) | binding signal [9]: 10.8 upbm affinity estimate (log intensity, higher = more binding, comparable within an allelic series) | binding signal [10]: 12.9 upbm affinity estimate (log intensity, higher = more binding, comparable within an allelic series) | binding signal [11]: 11.9 upbm affinity estimate (log intensity, higher = more binding, comparable within an allelic series) | binding signal [12]: 12.4 upbm affinity estimate (log intensity, higher = more binding, comparable within an allelic series) | binding signal [13]: 11.7 upbm affinity estimate (log intensity, higher = more binding, comparable within an allelic series) | binding signal [3]: 12 upbm affinity estimate (log intensity, higher = more binding, comparable within an allelic series) | binding signal [14]: 11.2 upbm affinity estimate (log intensity, higher = more binding, comparable within an allelic series) | binding signal [15]: 9 upbm affinity estimate (log intensity, higher = more binding, comparable within an allelic series) | binding signal [16]: 11.9 upbm affinity estimate (log intensity, higher = more binding, comparable within an allelic series)

GTCATTAA
binding signal [4]: 13.1 upbm affinity estimate (log intensity, higher = more binding, comparable within an allelic series) | binding signal [5]: 12.2 upbm affinity estimate (log intensity, higher = more binding, comparable within an allelic series) | binding signal [6]: 12.6 upbm affinity estimate (log intensity, higher = more binding, comparable within an allelic series) | binding signal [7]: 10.3 upbm affinity estimate (log intensity, higher = more binding, comparable within an allelic series) | binding signal [2]: 12.5 upbm affinity estimate (log intensity, higher = more binding, comparable within an allelic series) | binding signal [8]: 13.2 upbm affinity estimate (log intensity, higher = more binding, comparable within an allelic series) | binding signal [10]: 13.1 upbm affinity estimate (log intensity, higher = more binding, comparable within an allelic series) | binding signal [12]: 12.8 upbm affinity estimate (log intensity, higher = more binding, comparable within an allelic series) | binding signal [13]: 11.6 upbm affinity estimate (log intensity, higher = more binding, comparable within an allelic series) | binding signal [3]: 12.2 upbm affinity estimate (log intensity, higher = more binding, comparable within an allelic series) | binding signal [14]: 11 upbm affinity estimate (log intensity, higher = more binding, comparable within an allelic series) | binding signal [15]: 8.94 upbm affinity estimate (log intensity, higher = more binding, comparable within an allelic series) | binding signal [16]: 12.4 upbm affinity estimate (log intensity, higher = more binding, comparable within an allelic series)

ACCATTAA
binding signal [4]: 12.7 upbm affinity estimate (log intensity, higher = more binding, comparable within an allelic series) | binding signal [5]: 11.7 upbm affinity estimate (log intensity, higher = more binding, comparable within an allelic series) | binding signal [7]: 10.1 upbm affinity estimate (log intensity, higher = more binding, comparable within an allelic series) | binding signal [2]: 11.8 upbm affinity estimate (log intensity, higher = more binding, comparable within an allelic series) | binding signal [8]: 12.7 upbm affinity estimate (log intensity, higher = more binding, comparable within an allelic series) | binding signal [10]: 12.6 upbm affinity estimate (log intensity, higher = more binding, comparable within an allelic series) | binding signal [12]: 11.9 upbm affinity estimate (log intensity, higher = more binding, comparable within an allelic series) | binding signal [3]: 11.6 upbm affinity estimate (log intensity, higher = more binding, comparable within an allelic series) | binding signal [14]: 10.9 upbm affinity estimate (log intensity, higher = more binding, comparable within an allelic series) | binding signal [15]: 8.92 upbm affinity estimate (log intensity, higher = more binding, comparable within an allelic series) | binding signal [16]: 12 upbm affinity estimate (log intensity, higher = more binding, comparable within an allelic series)

GGAGCTCC
binding signal [2]: 8.6 upbm affinity estimate (log intensity, higher = more binding, comparable within an allelic series) | binding signal [3]: 8.62 upbm affinity estimate (log intensity, higher = more binding, comparable within an allelic series)

ATTATTAA
binding signal [7]: 10.1 upbm affinity estimate (log intensity, higher = more binding, comparable within an allelic series) | binding signal [17]: 7.79 upbm affinity estimate (log intensity, higher = more binding, comparable within an allelic series)

CCTACAGG
binding signal [7]: 9 upbm affinity estimate (log intensity, higher = more binding, comparable within an allelic series) | binding signal [2]: 8.25 upbm affinity estimate (log intensity, higher = more binding, comparable within an allelic series) | binding signal [3]: 8.25 upbm affinity estimate (log intensity, higher = more binding, comparable within an allelic series) | binding signal [16]: 8.98 upbm affinity estimate (log intensity, higher = more binding, comparable within an allelic series)

ACATTAAT
binding signal [4]: 12.7 upbm affinity estimate (log intensity, higher = more binding, comparable within an allelic series) | binding signal [5]: 11.6 upbm affinity estimate (log intensity, higher = more binding, comparable within an allelic series) | binding signal [6]: 12.2 upbm affinity estimate (log intensity, higher = more binding, comparable within an allelic series) | binding signal [7]: 10.1 upbm affinity estimate (log intensity, higher = more binding, comparable within an allelic series) | binding signal [2]: 11.9 upbm affinity estimate (log intensity, higher = more binding, comparable within an allelic series) | binding signal [8]: 12.7 upbm affinity estimate (log intensity, higher = more binding, comparable within an allelic series) | binding signal [10]: 12.7 upbm affinity estimate (log intensity, higher = more binding, comparable within an allelic series) | binding signal [12]: 12 upbm affinity estimate (log intensity, higher = more binding, comparable within an allelic series) | binding signal [3]: 11.7 upbm affinity estimate (log intensity, higher = more binding, comparable within an allelic series) | binding signal [14]: 11 upbm affinity estimate (log intensity, higher = more binding, comparable within an allelic series) | binding signal [15]: 8.92 upbm affinity estimate (log intensity, higher = more binding, comparable within an allelic series) | binding signal [16]: 12 upbm affinity estimate (log intensity, higher = more binding, comparable within an allelic series)

GGTCATTA
binding signal [5]: 11.8 upbm affinity estimate (log intensity, higher = more binding, comparable within an allelic series) | binding signal [7]: 9.99 upbm affinity estimate (log intensity, higher = more binding, comparable within an allelic series) | binding signal [12]: 12 upbm affinity estimate (log intensity, higher = more binding, comparable within an allelic series) | binding signal [15]: 8.85 upbm affinity estimate (log intensity, higher = more binding, comparable within an allelic series) | binding signal [16]: 12.1 upbm affinity estimate (log intensity, higher = more binding, comparable within an allelic series)

GCCGCTCC
binding signal [9]: 9.38 upbm affinity estimate (log intensity, higher = more binding, comparable within an allelic series) | binding signal [11]: 9.56 upbm affinity estimate (log intensity, higher = more binding, comparable within an allelic series) | binding signal [13]: 9.61 upbm affinity estimate (log intensity, higher = more binding, comparable within an allelic series)

CCCCCTCG
binding signal [2]: 8.63 upbm affinity estimate (log intensity, higher = more binding, comparable within an allelic series) | binding signal [3]: 8.59 upbm affinity estimate (log intensity, higher = more binding, comparable within an allelic series)
